PMC4336329 (PLoS ONE, 2015)
Out of some 310,000 compounds screened, about 14,000 (4.5%) showed an effect of 50% or more. Effects have a minus sign here. Many of the other results were omitted from the sample, so strong results are more common in it than they were.

Target: human ether-à-go-go-related gene (hERG) potassium channel (human, UniProt Q12809)
Test: primary screen, population patch clamp on CHO cells stably expressing hERG; higher = less effect of the substance
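Also: peak tail current of the secondary pulse compared with the same well before compound.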

Sequence of human ether-à-go-go-related gene (hERG) potassium channel (Q12809 whole entry, looked up): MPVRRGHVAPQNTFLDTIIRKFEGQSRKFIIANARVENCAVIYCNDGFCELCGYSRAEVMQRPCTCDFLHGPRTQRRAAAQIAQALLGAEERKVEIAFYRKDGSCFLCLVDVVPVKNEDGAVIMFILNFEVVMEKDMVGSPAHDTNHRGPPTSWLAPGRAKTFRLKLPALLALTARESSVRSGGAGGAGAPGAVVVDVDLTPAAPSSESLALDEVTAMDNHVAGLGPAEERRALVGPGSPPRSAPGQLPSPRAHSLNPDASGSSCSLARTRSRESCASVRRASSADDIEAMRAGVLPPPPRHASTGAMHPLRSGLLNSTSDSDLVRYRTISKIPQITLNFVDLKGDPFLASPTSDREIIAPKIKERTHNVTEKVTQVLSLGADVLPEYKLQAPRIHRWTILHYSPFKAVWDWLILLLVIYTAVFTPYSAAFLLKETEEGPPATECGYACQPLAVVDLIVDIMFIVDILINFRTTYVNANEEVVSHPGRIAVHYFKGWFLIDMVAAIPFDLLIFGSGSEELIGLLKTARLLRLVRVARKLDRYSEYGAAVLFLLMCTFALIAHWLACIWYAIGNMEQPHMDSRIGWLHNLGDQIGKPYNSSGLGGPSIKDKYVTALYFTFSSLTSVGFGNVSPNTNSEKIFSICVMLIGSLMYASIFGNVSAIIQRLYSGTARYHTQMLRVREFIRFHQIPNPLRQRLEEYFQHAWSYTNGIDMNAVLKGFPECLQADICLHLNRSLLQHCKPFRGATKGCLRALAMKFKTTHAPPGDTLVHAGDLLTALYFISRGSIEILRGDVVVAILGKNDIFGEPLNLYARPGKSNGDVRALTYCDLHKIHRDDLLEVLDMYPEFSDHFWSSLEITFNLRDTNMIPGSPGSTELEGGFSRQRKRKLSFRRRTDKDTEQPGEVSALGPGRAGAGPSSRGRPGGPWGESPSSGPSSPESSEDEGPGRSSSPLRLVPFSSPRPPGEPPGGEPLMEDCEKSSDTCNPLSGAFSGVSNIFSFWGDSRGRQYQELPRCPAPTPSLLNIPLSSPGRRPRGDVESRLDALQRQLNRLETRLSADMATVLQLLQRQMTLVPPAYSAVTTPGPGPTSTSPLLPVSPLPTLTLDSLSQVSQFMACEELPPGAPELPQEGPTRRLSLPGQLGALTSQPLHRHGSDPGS

| Structure (SMILES) | hERG current change (%, negative = inhibition) at 10uM [%] |
| --- | --- |
| COc1ccccc1/C=N/Nc1nccnc1Cl | -11.5 |
| COCCCNC(=O)c1ccc(CS(=O)(=O)c2cccc(C(F)(F)F)c2)o1 | -8.62 |
| COc1ccccc1C(=O)Nc1ccc(OCC(=O)N2CCCCC2)cc1 | -2.87 |
| O=C(Nc1cccc(S(=O)(=O)NC2=NCCC2)c1)c1ccc(=O)[nH]c1 | 10.7 |
| Cc1cc(Nc2ccccc2Cl)c2ccccc2n1 | -64.2 |
| CC(C)N1CCC(N2CCN(Cc3nc4ccccc4s3)CC2CCO)CC1 (stereo not shown) | -33.4 |
| O=C(CSc1nc2ccsc2c(=O)n1CC1CCC(C(=O)O)CC1)c1ccc(Cl)cc1 (stereo not shown) | 33.9 |
| O=c1c2ccccc2[nH]c(=S)n1CCN1CCN(Cc2ccccc2)CC1 | -19.8 |
| O=C(COC(=O)c1ccc2ncsc2c1)NCc1cccc(Cl)c1 | -11.2 |
| Cc1ccc(NC(=O)COc2ccc(S(=O)(=O)N3CCOCC3)cc2)cc1 | 7.98 |
| O=C(CN1C(=O)NC2(CCOc3ccccc32)C1=O)c1ccc(Cl)cc1 (stereo not shown) | -43.5 |
| CCc1ccc(NC2=CC(=O)CC(c3ccco3)C2)cc1 (stereo not shown) | 5.49 |
| O=C(Nc1cccc(C(F)(F)F)c1)C(SCCO)c1ccccc1 (stereo not shown) | -4.8 |
| CCN(CCCNC(=O)c1c(C)cc(=O)oc1C)c1cccc(C)c1 | -65.3 |
| Cl.O=[N+]([O-])c1ccccc1OCCCN1CCc2ccccc2C1 | -49.7 |
| Cc1oc(-c2ccccc2Cl)nc1CN1CCCCC1CO (stereo not shown) | -20.5 |
| CCOC(=O)C1CCCN(S(=O)(=O)c2ccc(-n3cnnn3)c(C)c2)C1 (stereo not shown) | -11.3 |
| COC(=O)C1=CN(CCOC23CC4CC(CC(C4)C2)C3)C=C(C(=O)OC)C1c1ccsc1 | 10 |
| CCCc1cc(=O)oc2cc(C)cc(OCC(=O)NCc3ccccn3)c12 | -33.7 |
| CCCCNCCOCCSc1ccc(Cl)cc1.O=C(O)C(=O)O | -43.5 |
| CCOC(=O)[C@H]1[C@H]2COc3ccc(C)cc3[C@@H]2N2C(=O)CN(Cc3ccc(C)cc3)C(=O)[C@@]12C | 4.36 |
| COc1ccc(C(=O)C[n+]2ccccc2C)cc1.[Br-] | 13.3 |

| Structure (SMILES) | hERG current change (%, negative = inhibition) at 10uM [%] |
| --- | --- |
| CCCCc1cc(=O)oc2cc(OCC(=O)NCCN3CCOCC3)c(Cl)cc12 | 1.96 |
| CN1CCN(C(=O)c2cc3nc(-c4ccccc4)cc(-c4ccccc4)n3n2)CC1 | -38.3 |
| CC1CCN(S(=O)(=O)c2ccc3c(c2)c(=O)c(C(=O)N2CCOCC2)cn3C)CC1 | 13.5 |
| COc1ccc(-c2nnn(CC(=O)c3ccc4c(c3)OCCO4)n2)cc1OC | 9.3 |
| Cc1cc(C)cc(NC(=O)N2CCN(C/C=C/c3ccccc3)CC2)c1 | -69 |
| CN1CCC(C(=O)N2CCCC(C(=O)c3ccc4c5c(cccc35)CC4)C2)CC1 (stereo not shown) | -61.1 |
| COc1cccc(CN2CCC(C(=O)N3CCN(Cc4ccc5c(c4)OCO5)CC3)CC2)c1 | -19.8 |
| COc1ccc(-c2nnc(-c3ccc(N)cc3)o2)cc1 | -5.64 |
| COC(=O)c1cc2oc3ccccc3c2n1Cc1ccccn1 | -8.74 |
| CCOC(=O)Cc1cc(=O)n(-c2nc3ccccc3s2)[nH]1 | 5.12 |
| Cc1ccc2c(ccc(=S)n2C)c1 | 22.1 |
| Cc1c(CCC(=O)O)c(=O)oc2cc(OCc3ccccc3F)ccc12 | 27.4 |
| CCc1nn2c(=O)cc(COC(=O)c3cc(Cl)c(OC)c(OC)c3)nc2s1 | -69.5 |
| CCN(c1ccccc1)S(=O)(=O)c1ccc(Cl)c(NC(=O)CSc2nnc(C)s2)c1 | -24.2 |
| Cc1cccc(C(=O)NCC(=O)NC(C)CCc2ccccc2)c1 (stereo not shown) | -0.165 |
| CCOC(=O)C1=C(N)OC2=C(C(=O)CC(C)(C)C2)C1c1ccc(C)s1 (stereo not shown) | -42.3 |
| Clc1ccc(Cl)c(OCCCCN2CCNCC2)c1.O=C(O)C(=O)O | -17.4 |
| CCNC(=O)/C(=C\C=C\c1ccccc1)NC(=O)c1ccc(Br)o1 | -18.2 |
| CC(=O)Nc1ccc(N2CCCC2)cc1 | 6.33 |
| Cl.OC(COc1ccccc1)CN1CCN(Cc2ccc3c(c2)OCO3)CC1 (stereo not shown) | -60.5 |
| O=C(CNS(=O)(=O)c1ccc(F)cc1)N1CCN(c2ccc(F)cc2)CC1 | -51.7 |
| CCn1cc(C(=O)NCc2ccc3c(c2)OCO3)c(=O)c2cc(F)c(N3CCN(C)CC3)cc21 | -37.2 |

| Structure (SMILES) | hERG current change (%, negative = inhibition) at 10uM [%] |
| --- | --- |
| CCOC(=O)c1cc(-c2cccs2)nc2c1c(C)nn2-c1ccccn1 | 17.2 |
| Cc1ccc(S(=O)(=O)N2CCN(S(=O)(=O)N3CCCCCC3)CC2)cc1 | 20.4 |
| CCOC(=O)N1CCC(NC(=O)c2cccc3c2C(=O)N(CCOC)C3)CC1 | -1.34 |
| CC(NC(=O)[C@H](NC(=O)[C@@H]1Cc2ccccc2CN1)c1ccccc1)c1ccccc1 (stereo partly shown) | -32.9 |
| O=C(CN1C(=O)C(=O)N(C2CCCC2)C1=O)NCCc1ccc(Cl)cc1Cl | 10.4 |
| Cl.O=C(c1ccc(Cn2ccc([N+](=O)[O-])n2)cc1)N1CCN(Cc2ccccc2)CC1 | -56.1 |
| CCC(C)NC(=O)CSc1nnc(-c2cc(-c3cccs3)nc3ccccc23)o1 (stereo not shown) | -0.833 |
| COc1ccc(S(=O)(=O)N2CCC(C(=O)Nc3ccccc3N3CCCCC3)CC2)cc1OC | 3.04 |
| CCCn1c(N2CCN(C(=O)Nc3ccccc3)CC2)nc2ccccc21 | -35.9 |
| COC(=O)c1ccc(C(=O)N2CCCC(CNC(=O)c3ccc(F)cc3)C2)cc1 (stereo not shown) | -5.82 |
| O=[N+]([O-])c1ccc2c(c1)nc1n2CCN(c2ccccc2)C1 | -26.1 |
| CCN(C(=O)CN1C(=O)NC(c2ccccc2)(c2ccc(C)c(C)c2)C1=O)C1CCS(=O)(=O)C1 (stereo not shown) | -53.4 |
| O=C(c1cc2ccccc2o1)N1CCN(Cc2ccc3c(c2)OCO3)CC1 | -22.1 |
| CN(C(=O)c1ccccc1C(=O)OCC(=O)Nc1ccc(S(N)(=O)=O)cc1)c1ccccc1 | -5.32 |
| CN(CC(=O)Nc1ccc(Cl)c(C(F)(F)F)c1)C(=O)CCCNC(=O)c1ccc(Cl)cc1 | -52.2 |
| Cc1ccc(-c2noc(-c3ccccc3C(=O)NCC3CCCO3)n2)cc1 (stereo not shown) | -18.6 |
| COc1ccc(N(CC(O)CN2C(=O)NC(C)(C)C2=O)S(=O)(=O)c2ccc(C)cc2)cc1 (stereo not shown) | -11.6 |
| CCC(C)(C)n1nnnc1C(c1ccc2ncccc2c1)N1CCCCCC1 (stereo not shown) | 6.75 |
| CC[C@@H](C)[C@H](NC(=O)OC(C)(C)C)c1nnc(S(=O)(=O)Cc2cc(C)ccc2C)o1 | 4.09 |
| Cc1cc(=O)oc(C)c1C(=O)NCCc1ccccc1 | 7.49 |
| Cc1ccc(C2=NNC(C(O)C(O)C(O)CO)S2)cc1 (stereo not shown) | 11.6 |
| COc1cccc(CNC(=O)c2ccc(CS(=O)(=O)Cc3ccc(C)cc3)o2)c1 | -12.8 |

| Structure (SMILES) | hERG current change (%, negative = inhibition) at 10uM [%] |
| --- | --- |
| C/C=C(\C)C(=O)OC1C(C)=C2C(C1OC(=O)CCCCC)C(C)(OC(C)=O)CC(OC(=O)CCC)C1(O)C2OC(=O)C1(C)O (stereo not shown) | -6.49 |
| CCN(c1ccccc1)S(=O)(=O)c1ccc(C(=O)Nc2ccccn2)cc1 | -8.37 |
| Cl.c1ccc(CN2CCOCC2)cc1 | 22 |
| CCN(CC)C(=O)/C(=C/c1ccc2c(c1)OCO2)NC(=O)c1ccc(Br)cc1 | -70.5 |
| O=C(c1ccncc1)N1c2ccccc2Sc2ccccc21 | 18.2 |
| CCOc1ccc(S(=O)(=O)NC(C)C(=O)NCc2ccc3c(c2)OCO3)cc1 (stereo not shown) | 2.83 |
| Cl.Fc1ccc(CN2C3=NCCN3c3ccccc32)cc1 | -54.9 |
| COC(=O)c1ccccc1NC(=O)CN1CCC(n2nnc3cc(C(F)(F)F)ccc32)CC1 | -6.14 |
| Cc1ccccc1-c1nnn(CC(=O)N2CCN(C(=O)c3ccco3)CC2)n1 | -40.1 |
| CC(C)(C)NC(=O)C(c1ccc(F)cc1)N(Cc1ccccc1Cl)C(=O)c1ccn[nH]1 (stereo not shown) | 25.6 |
| CCN(CC1CCCN(CCc2cccc(F)c2)C1)C(=O)c1cc(C)oc1C (stereo not shown) | -66.8 |
| O=C(O)c1cnc(-c2ccccc2)nc1Sc1cccc(Cl)c1 | 26.7 |
| CCOC(=O)C1(CCOc2ccccc2)CCN(Cc2ccc(CO)o2)CC1 | -73.8 |
| COc1ccc(Cl)cc1NC(=O)CN(C(=O)c1ccco1)C1CCCCC1 | -2.36 |
| O=C(Cc1ccc(Cl)cc1)NCCN1CCN(C(=O)Cc2ccc(Cl)cc2)CC1 | -53.4 |
| Cc1cccc(NC(=O)c2ccc(NCC3CCCO3)c([N+](=O)[O-])c2)n1 (stereo not shown) | 14.2 |
| CC(OC(=O)Cc1n[nH]c(=O)c2ccccc12)C(=O)Nc1ccc(F)cc1Cl (stereo not shown) | 2.32 |
| O=C(c1ccccc1)N1CCC(CC2CC(c3ccc(Cl)cc3)=NO2)(C(=O)NCC2CCCCC2)CC1 (stereo not shown) | -52 |
| Cc1ccc(Cn2c(=O)n(Cc3ccco3)c(=O)c3ccccc32)cc1 | 16.3 |
